SMILES strings stand for the structures. This is part of a sample that, as a whole, favours compounds with a hit. Of some 83,000 tested, about 20% had one in any assay.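 Values shown are percent growth following 48 h exposure of cells in 96-well plates to a single concentration of compound; below 10 was considered active.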 A number with no mark means an inactive call. The source made the active and inactive calls.

Data on 30 molecules can be found in PubChem BioAssay (NCI).

What all share (experiment): NCI-60 one-dose screen, 48 h (100 = growth as untreated, 0 = no growth, -100 = all killed)
Holding throughout (settings): 10 µM unless noted

Test [1] concerns T-47D breast.
Test [2] deals with BT-549 breast.
In test [3] the test system is MDA-MB-435 melanoma.
Test [4] concerns SW-620 colon.
The subject of test [5] is MCF7 breast.
Test [6] concerns HCT-116 colon.
The test system of test [7] is HCC-2998 colon.
In test [8] the test system is KM12 colon.

On to `CCN(CC)CCNc1ccc(C)c2sc3cc(C)ccc3c(=O)c12`, for which the growth was 66.5% in test [1]; 68.3% in test [2]; 37.3% in test [3]; 43.6% in test [4]; 43.7% in test [5]; 23.1% in test [6]. Further, the growth was 66.4% in test [7] and 60.1% in test [8].

Turning to `CC(C)c1ccc(NC(=O)Cc2ccc(Nc3ncnc4cc(-c5cnn(CCN(C)C)c5)ccc34)cc2)cc1`, the growth in test [1] was -37.1% [30 µM] (active); in test [2], -15.3% [30 µM] (active); in test [3] it was -85.4% [30 µM] (active); in test [4], -82.6% [30 µM] (active); in test [5] it was -49.1% [30 µM] (active); in test [6], -19.7% [30 µM] (active). In addition, the growth is -79.6% [30 µM] (active) in test [7] and -86.4% [30 µM] (active) in test [8].

On to `CNC(=O)c1c(NC(=O)c2ccc(C(C)(C)C)cc2)sc2c1CCC(=O)C2`, for which the growth in test [1] is -23.5% (active); in test [2] it was 1.12% (active); in test [3], -9.83% (active); in test [4], -62.3% (active); in test [5], 8.99% (active); in test [6], 0.171% (active). Further, the growth was 23.3% in test [7] and -7.97% (active) in test [8].

`NS(=O)(=O)Oc1ccc(-c2sc3cc(O)ccc3c2C(=O)c2ccc(OCCN3CCCCC3)cc2)cc1`: the growth in test [1] was 86.6%; in test [2] it was 84.6%; in test [3], -28% (active); in test [4], 51.7%; in test [5], 29.4%; in test [6], 43.5%. In addition, the growth in test [7] was 59.5%; in test [8] it was 65.3%.

Take `NC(=O)CC1(O)C=C(Br)C(=O)C(Br)=C1`: the growth in test [1] is 31%; in test [2], 28.8%; in test [3] it was 32.4%; in test [4], -36.1% (active); in test [5], 25.6%; in test [6] it was -61.9% (active). The growth was 76.3% in test [7] and 109% in test [8].

For the molecule `CCOC(=O)C1=C(C)NC(SCc2nnc(-c3ccc(Cl)cc3)o2)=NC1c1ccc(Cl)cc1Cl` (stereo not given), the growth is 47.4% in test [1]; 89.7% in test [2]; 69% in test [3]; 66.2% in test [4]; 32% in test [5]; 28.8% in test [6]. The growth was 84.5% in test [7] and 63.4% in test [8].

With `CN(C)CCOC(=O)Nc1ccc(Cl)cc1`, the growth was 101% in test [1]; 82% in test [2]; 112% in test [3]; 104% in test [4]; 94.4% in test [5]; 86.8% in test [6]. Further, the values for the growth in test [7] and in test [8] were 102% and 104%, respectively.

Consider `CCc1cc(Cc2cc(CC)cc(C(C)(C)C)c2O)c(O)c(C(C)(C)C)c1`, for which the growth in test [1] was -0.979% (active); in test [2] it was 40.5%; in test [3] it was 18.4%; in test [4] it was 23.3%; in test [5] it was 11.2%; in test [6], 6.96% (active). The growth is 4.71% (active) in test [7] and 19.4% in test [8].

On to `N#Cc1c(NC(=O)c2ccc(Br)cc2)sc2c1CCCC2`, for which the growth in test [1] was 47.2%; in test [2], 52.2%; in test [3] it was -22.8% (active); in test [4], 19.2%; in test [5] it was 13.1%; in test [6] it was 22.3%. Moreover, the growth is 68.6% in test [7] and 25.3% in test [8].

In the case of `COc1cc2c(cc1OC)-c1ccc3cc4c(cc3c1N(CCN1CCCC1)C2)OCO4`, the growth in test [1] is -28.3% (active); in test [2], 21.8%; in test [3], 56.4%; in test [4], -40.1% (active); in test [5] it was -6.8% (active); in test [6], -84.5% (active). In addition, the growth in test [7] is 15.7%; in test [8] it was 16.7%.

Regarding `N#Cc1c(NC(=O)c2ccccc2I)sc2c1CCCC2`, the growth in test [1] is 61.4%; in test [2], 52.2%; in test [3] it was -4.69% (active); in test [4] it was 21%; in test [5] it was 15%; in test [6] it was 26.4%. Moreover, the growth in test [7] is 71.6%; in test [8] it was 34.2%.

On to `CCOc1ccc(-c2nc3ccc(-c4nc5ccc(N6CCN(C)CC6)cc5[nH]4)cc3[nH]2)cc1OCC`, for which the growth in test [1] is 15.2%; in test [2] it was -29.5% (active); in test [3], -2.53% (active); in test [4], 0.486% (active); in test [5], 7.04% (active); in test [6] it was -3.06% (active). In addition, the growth is -15.9% (active) in test [7] and 43% in test [8].

`COc1ccc(/C(C)=C(\c2ccc(Cl)cc2)c2ccc(OCCN3CCCCCC3)cc2)cc1F`: the growth in test [1] is 53.6%; in test [2] it was 66.3%; in test [3], 52.4%; in test [4] it was 20.3%; in test [5], 24.1%; in test [6], 22.9%. Also, the growth in test [7] was 36.9%; in test [8] it was 23%.

As to `CCn1c(Sc2nnc(Nc3ccccc3)s2)nc2c1c(=O)n(C)c(=O)n2C`, the growth was 87.2% in test [1]; 87.1% in test [2]; 103% in test [3]; 97.6% in test [4]; 98.6% in test [5]; 94.7% in test [6]. Moreover, the growth in test [7] is 92.7%; in test [8], 110%.

Consider `CCOC(=O)N1CCc2c(sc3c2C(=O)N[C@H](c2ccc(OC)cc2)N3)C1`, for which the growth is 79% in test [1]; 108% in test [2]; 98.7% in test [3]; 99.6% in test [4]; 97.7% in test [5]; 93.3% in test [6]. Further, the growth in test [7] is 104%; in test [8] it was 102%.

As to `Cc1nc(Nc2ccc(NC(=S)Nc3ccccc3)cc2)c2ccccc2n1`, the growth in test [1] is 87.6%; in test [2], 113%; in test [3] it was 112%; in test [4] it was 106%; in test [5], 77.4%; in test [6], 101%. Also, the growth in test [7] and in test [8] was 104% in each case.

In the case of `Cc1ccc(S(=O)(=O)N(CC[C@@H]2C[C@H]2c2cc3ccccc3o2)C(=O)NC2CCCCC2)cc1`, the growth in test [1] is 70.9%; in test [2], 112%; in test [3] it was 101%; in test [4] it was 92.1%; in test [5], 93.4%; in test [6], 85%. In addition, the values for the growth in test [7] and in test [8] were 101% and 105%, respectively.

Regarding `NC(=O)c1c(NC(=O)c2ccc(C(F)(F)F)cc2Cl)sc2c1CCC(=O)C2`, the growth in test [1] is -21.2% (active); in test [2], -33.2% (active); in test [3], -42% (active); in test [4] it was -49.7% (active); in test [5], 5.41% (active); in test [6], -56.9% (active). Besides, the figures for the growth in test [7] and in test [8] were -6.6% (active) and -56.7% (active), respectively.

With `COc1ccc(-c2cc(-c3cc(OC)ccc3OC)[nH]c(=O)c2C#N)cc1`, the growth was 63.8% in test [1]; 48.7% in test [2]; 1.49% (active) in test [3]; 26.7% in test [4]; 59.5% in test [5]; 29.9% in test [6]. For the same molecule, the growth was 75.9% in test [7] and 51.4% in test [8].

`Clc1ccc2[nH]c3c(NCCCN4CCOCC4)ncnc3c2c1`: the growth in test [1] was 72.2%; in test [2], 77.9%; in test [3] it was 92.8%; in test [4] it was 57.2%; in test [5] it was 74.6%; in test [6] it was 36.3%. Besides, the growth in test [7] was 87.4%; in test [8], 86.5%.

As for `Cc1c2c(cn1Cc1ccccc1)CCc1cn[nH]c1-2`, the growth in test [1] is 90.3%; in test [2] it was 96.5%; in test [3], 26.8%; in test [4] it was 95.8%; in test [5], 81.5%; in test [6], 89.5%. The growth in test [7] was 86.1%; in test [8], 78.8%.

Regarding `Clc1ccc(-c2nc(NCCc3ccccc3)nc3c(NCCc4ccccc4)cnn23)cc1`, the growth is 63.3% in test [1]; 63.6% in test [2]; 42.6% in test [3]; 33.5% in test [4]; 31.1% in test [5]; 28.6% in test [6]. The growth is 72.4% in test [7] and 70% in test [8].

In the case of `O=C1CSC(c2ccccc2Cl)N1c1nnc(Cn2cnnc2)o1` (stereo not given), the growth in test [1] is 33.3%; in test [2] it was 60.6%; in test [3], -45.1% (active); in test [4], 39.4%; in test [5] it was -8.09% (active); in test [6] it was 13.3%. The growth in test [7] is 35.8%; in test [8], 50.9%.

As to `CCn1c(Sc2nnc(NC(=O)CCN3CCCC3)s2)nc2c1c(=O)n(C)c(=O)n2C`, the growth was 102% in test [1]; 110% in test [2]; 107% in test [3]; 105% in test [4]; 105% in test [5]; 105% in test [6]. Further, the growth in test [7] is 114%; in test [8] it was 109%.

As to `COc1cc(NC(=O)c2cc(O)c(CC=C(C)C)c(O)c2)cc2c1O[C@]1(C)CC[C@@H](O)C(C)(C)[C@H]1C2`, the growth in test [1] is 7.15% (active); in test [2], 8.48% (active); in test [3] it was 24.2%; in test [4], 14.7%; in test [5], 10.5%; in test [6], 23.8%. For the same molecule, the growth in test [7] is 48.7%; in test [8] it was 31.1%.

For `NC(N)=N/N=C/CO`, the growth in test [1] is 108%; in test [2], 96.7%; in test [3], 106%; in test [4], 106%; in test [5] it was 98.3%; in test [6], 94.1%. For the same molecule, the growth in test [7] was 119%; in test [8] it was 102%.

In the case of `COc1ccc(OC)c(/C=C2\COc3ccc(O)cc3C2=O)c1`, the growth in test [1] is 96.7%; in test [2] it was 93.5%; in test [3], 29.1%; in test [4] it was 14.3%; in test [5], 19.7%; in test [6], 66.9%. The growth in test [7] is 112%; in test [8] it was 60.2%.

For `CCN(CC)CC(=O)Nc1cccc(C(=O)OC(C)C)c1`, the growth in test [1] is 92%; in test [2], 66%; in test [3], 102%; in test [4] it was 115%; in test [5] it was 103%; in test [6], 72.8%. In addition, the figures for the growth in test [7] and in test [8] were 99.5% and 105%, respectively.

Consider `Cc1ccc(C)c2c1C(=O)OC2=O`, for which the growth in test [1] is 96.1%; in test [2] it was 104%; in test [3], 114%; in test [4], 107%; in test [5], 93.5%; in test [6], 96.4%. Moreover, the growth in test [7] was 118%; in test [8], 109%.

Regarding `N#Cc1c(N)nc2c(nnn2-c2cccc(Br)c2)c1N`, the growth in test [1] is 67.1%; in test [2], 97.1%; in test [3], 108%; in test [4], 96.9%; in test [5], 71.4%; in test [6], 91.3%. Besides, the growth is 106% in test [7] and 97% in test [8].
